Measurements taken from PubChem BioAssay AID1159580 (chemical genetic matrix, 2015).
Among all 5,500 compounds or so, about 2,000 (36%) were called active. Roughly 18% stayed inconclusive and do not appear here. Rule as the data show it: active = normalized growth mostly below about 0.91 (no sharp cut-off); inconclusive = no clear call, values can overlap the other calls; inactive = mostly above about 0.92. The list shows a part of the results.

Test: chemical genetic growth profiling, strain panel (AID 1159580);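 also: tested at 20 µM; growth read once vehicle control cultures reached saturation at 30 °C; 1 = growth at the plate median or of vehicle wells; lower values mean less growth of the strain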
Details: S. cerevisiae deletion strains, growth OD
[1] = locus YAR019C, strain CDC15, stronger effect = lower value
[2] = locus YBL105C, strain PKC1, stronger effect = lower value
[3] = locus YBR135W, strain CKS1, stronger effect = lower value
[4] = locus YBR136W, strain MEC1, stronger effect = lower value
[5] = locus YBR160W, strain CDC28, stronger effect = lower value
[6] = locus YDL017W, strain CDC7, stronger effect = lower value
[7] = locus YDL028C, strain MPS1, stronger effect = lower value
[8] = locus YDL101C, strain DUN1, stronger effect = lower value
[9] = locus YDL108W, strain KIN28, stronger effect = lower value
[10] = locus YDL132W, strain cdc53, stronger effect = lower value
[11] = locus YDL214C, strain PRR2, stronger effect = lower value
[12] = locus YDR052C, strain DBF4, stronger effect = lower value
[13] = locus YDR054C, strain cdc34, stronger effect = lower value
[14] = locus YDR226W, strain ADK1, stronger effect = lower value
[15] = locus YDR477W, strain SNF1, stronger effect = lower value
[16] = locus YER123W, strain YCK3, stronger effect = lower value
[17] = locus YER133W, strain GLC7, stronger effect = lower value
[18] = locus YFL009W, strain cdc4, stronger effect = lower value
[19] = locus YFL029C, strain CAK1, stronger effect = lower value
[20] = locus YFR003C, strain YPI1, stronger effect = lower value
[21] = locus YFR019W, strain FAB1, stronger effect = lower value
[22] = locus YFR028C, strain CDC14, stronger effect = lower value
[23] = locus YGR040W, strain KSS1, stronger effect = lower value
[24] = locus YGR052W, strain FMP48, stronger effect = lower value
[25] = locus YGR092W, strain DBF2, stronger effect = lower value
[26] = locus YHR030C, strain SLT2, stronger effect = lower value
[27] = locus YHR079C, strain IRE1, stronger effect = lower value
[28] = locus YHR082C, strain KSP1, stronger effect = lower value
[29] = locus YHR205W, strain SCH9, stronger effect = lower value
[30] = locus YIL147C, strain SLN1, stronger effect = lower value
[31] = locus YJL095W, strain BCK1, stronger effect = lower value
[32] = locus YJL128C, strain PBS2, stronger effect = lower value
[33] = locus YJL157C, strain FAR1, stronger effect = lower value
[34] = locus YJR016C, strain ILV3, stronger effect = lower value
[35] = locus YJR066W, strain TOR1 (second series), stronger effect = lower value
[36] = locus YJR066W, strain TOR1, stronger effect = lower value
[37] = locus YKL048C, strain ELM1, stronger effect = lower value
[38] = locus YKL067W, strain YNK1, stronger effect = lower value
[39] = locus YKL101W, strain HSL1, stronger effect = lower value
[40] = locus YKL193C, strain SDS22, stronger effect = lower value
[41] = locus YKL203C, strain TOR2, stronger effect = lower value
[42] = locus YLR113W, strain HOG1, stronger effect = lower value
[43] = locus YLR133W, strain CKI1, stronger effect = lower value
[44] = locus YLR403W, strain SFP1, stronger effect = lower value
[45] = locus YML070W, strain DAK1, stronger effect = lower value
[46] = locus YMR001C, strain CDC5, stronger effect = lower value
[47] = locus YMR205C, strain PFK2 (second series), stronger effect = lower value
[48] = locus YMR277W, strain FCP1, stronger effect = lower value
[49] = locus YNL006W, strain LST8, stronger effect = lower value
[50] = locus YNL020C, strain ARK1, stronger effect = lower value
[51] = locus YNL161W, strain CBK1, stronger effect = lower value
[52] = locus YNL183C, strain NPR1, stronger effect = lower value
[53] = locus YNL207W, strain RIO2, stronger effect = lower value
[54] = locus YNL222W, strain SSU72, stronger effect = lower value
[55] = locus YNL307C, strain MCK1 (second series), stronger effect = lower value
[56] = locus YOL078W, strain AVO1, stronger effect = lower value
[57] = locus YOL136C, strain PFK27, stronger effect = lower value
[58] = locus YOR061W, strain CKA2, stronger effect = lower value
[59] = locus YOR119C, strain RIO1, stronger effect = lower value
[60] = locus YOR231W, strain MKK1, stronger effect = lower value
[61] = locus YOR329C, strain SCD5, stronger effect = lower value
[62] = locus YPL031C, strain PHO85, stronger effect = lower value
[63] = locus YPL153C, strain RAD53, stronger effect = lower value
[64] = locus YPL204W, strain HRR25, stronger effect = lower value
[65] = locus YPL209C, strain IPL1, stronger effect = lower value
[66] = locus YPL256C, strain CLN2, stronger effect = lower value
[67] = locus YPR025C, strain CCL1, stronger effect = lower value
[68] = locus YPR106W, strain ISR1, stronger effect = lower value
[69] = locus YPR111W, strain DBF20, stronger effect = lower value
[70] = strain NNK1, stronger effect = lower value
[71] = strain TSCII, stronger effect = lower value

Measured: normalized growth

CCOC(=O)C(NC(=O)c1cccc(Cl)c1)(Nc1nc2ccccc2s1)C(F)(F)F (stereo not drawn)
inactive: [1] 0.967 | [2] 0.957 | [3] 0.956 | [4] 0.96 | [5] 0.967 | [6] 0.962 | [7] 0.961 | [8] 0.973 | [9] 0.963 | [10] 0.952 | [11] 0.927 | [12] 0.955 | [13] 0.952 | [14] 0.956 | [15] 0.917 | [16] 0.906 | [17] 0.9 | [18] 0.954 | [19] 0.975 | [20] 0.957 | [21] 0.955 | [22] 0.963 | [23] 0.926 | [24] 0.943 | [25] 0.996 | [27] 1 | [28] 0.989 | [29] 1.01 | [30] 0.955 | [31] 0.98 | [32] 0.949 | [33] 0.915 | [34] 0.963 | [35] 0.949 | [36] 1.02 | [37] 0.937 | [38] 0.94 | [39] 0.929 | [40] 0.964 | [41] 1.01 | [43] 0.935 | [44] 1.02 | [45] 0.914 | [46] 0.967 | [47] 0.941 | [48] 0.964 | [49] 0.966 | [50] 0.931 | [51] 0.96 | [52] 1.07 | [53] 0.961 | [54] 0.968 | [55] 0.916 | [56] 0.962 | [57] 0.924 | [58] 0.939 | [59] 0.992 | [60] 0.967 | [61] 0.964 | [62] 0.917 | [63] 0.927 | [64] 0.913 | [65] 0.962 | [66] 0.894 | [67] 0.966 | [68] 0.962 | [69] 0.958 | [70] 0.971 | [71] 0.962
active: [26] 0.796 | [42] 0.823

CCOC(=O)C(O)(c1ccc(NC(=O)c2ccc(Cl)c(Cl)c2)cc1)C(F)(F)F (stereo not drawn)
inactive: [1] 0.998 | [2] 0.988 | [3] 1 | [4] 0.989 | [5] 0.996 | [6] 0.997 | [7] 0.993 | [8] 0.994 | [9] 0.997 | [10] 0.997 | [11] 0.874 | [12] 0.996 | [13] 0.991 | [14] 0.992 | [15] 0.92 | [16] 0.859 | [17] 0.926 | [18] 0.99 | [19] 0.992 | [20] 0.999 | [21] 0.933 | [22] 1 | [23] 0.915 | [24] 0.979 | [25] 0.892 | [26] 0.962 | [27] 0.953 | [28] 0.967 | [29] 0.928 | [30] 0.986 | [31] 1.01 | [32] 0.946 | [33] 0.913 | [34] 0.988 | [35] 0.914 | [36] 0.994 | [37] 0.953 | [38] 0.935 | [39] 0.901 | [40] 1 | [41] 0.994 | [42] 0.977 | [43] 0.939 | [44] 0.94 | [45] 0.886 | [46] 0.997 | [47] 0.941 | [48] 1 | [49] 0.986 | [50] 0.919 | [51] 0.99 | [52] 1.02 | [53] 0.992 | [54] 0.994 | [55] 0.91 | [56] 1 | [57] 0.895 | [58] 0.911 | [59] 0.957 | [60] 0.977 | [61] 1 | [62] 0.896 | [63] 0.912 | [64] 0.922 | [65] 0.996 | [66] 0.976 | [67] 1 | [68] 0.988 | [69] 0.986 | [70] 0.987 | [71] 0.993

S=C(NCCc1csc2ccccc12)Nc1ccc(Cl)cc1
inactive: [1] 0.923 | [2] 0.945 | [3] 0.945 | [4] 0.944 | [5] 0.956 | [6] 0.952 | [7] 0.942 | [8] 0.962 | [9] 0.95 | [10] 0.944 | [11] 0.797 | [12] 0.96 | [13] 0.931 | [14] 0.951 | [15] 0.815 | [16] 0.719 | [17] 0.816 | [18] 0.944 | [19] 0.9 | [20] 0.953 | [21] 0.934 | [22] 0.945 | [23] 0.819 | [24] 0.795 | [25] 0.735 | [27] 0.786 | [28] 0.721 | [30] 0.938 | [31] 0.677 | [32] 0.872 | [33] 0.863 | [34] 0.945 | [35] 0.759 | [36] 0.727 | [37] 0.914 | [38] 0.828 | [39] 0.787 | [40] 0.943 | [41] 0.886 | [43] 0.797 | [44] 0.752 | [45] 0.808 | [46] 0.946 | [47] 0.84 | [48] 0.941 | [49] 0.96 | [50] 0.795 | [51] 0.952 | [52] 0.754 | [53] 0.937 | [54] 0.952 | [55] 0.729 | [56] 0.945 | [57] 0.8 | [58] 0.811 | [59] 0.867 | [60] 0.789 | [61] 0.952 | [62] 0.768 | [63] 0.775 | [64] 0.809 | [65] 0.946 | [67] 0.945 | [68] 0.936 | [69] 0.917 | [70] 0.914 | [71] 0.922
active: [26] 0.5 | [29] 0.566 | [42] 0.536 | [66] 0.667
